# Test results reported in PubChem BioAssay (Tox21).
# Where “and” joins values, the source holds several entries; their conditions need not be identical. Identical values can stand only once. Inconclusive results are not listed. Where a call stands in place of a potency, no number is given. Calls of active or inactive are those of the source. Unless noted, calls follow the shape of the dose curve; as a rule, active = well fitted curve in the direction sought with a large enough effect in the repeat runs; inconclusive = weak or mixed curves; inactive = no such curve, though single readings can be large; an effect the other way counts as inactive or inconclusive.
# Legend:
# [1] = qHTS assay for small molecule agonists of the p53 signaling pathway (AID 651631; calls by dose curve; also: nearly all actives have a fitted effect of over 15% in size)
# Outline: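 Quantitative high-throughput format: 4,000 p53RE-bla HCT-116 cells/well, 5 h pre-incubation, 16 h compound exposure at 37 °C, 2 h room-temperature substrate step, fluorescence intensity measured.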
# [2] = qHTS assay for small molecules that induce genotoxicity in human embryonic kidney cells expressing luciferase-tagged ATAD5 (AID 651632); also: nearly all actives have a fitted effect of over 15% in size
# Outline: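 A rise in luciferase signal from ATAD5-tagged HEK293T cells marks genetic stress. Cells were exposed to compounds for 16 hr at 37C, 5% CO2, then luciferase was quantified after a 30 min room-temperature incubation with Amplite.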
# [3] = qHTS assay for small molecule agonists of the p53 signaling pathway - cell viability (AID 651633; calls by dose curve;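 also: p53RE-bla HCT reporter cells with a stable beta-lactamase p53 reporter; nearly all actives have a fitted effect of over 30% in size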)
# Outline: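 p53RE-bla cells, seeded at 4,000 per well and rested 5 h at 37 C/5% CO2, received compounds in DMSO for 16 h at 37 C. CellTiter-Glo was then added, and luminescence was read after 30 min at room temperature to gauge cytotoxicity.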
# [4] = qHTS assay for small molecules that induce genotoxicity in human embryonic kidney cells expressing luciferase-tagged ATAD5 - cell viability (AID 651634; calls by dose curve; also: nearly all actives have a fitted effect of over 25% in size)
# Outline: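 Cytotoxicity counter-readout: after 15.5 hr compound treatment at 37C, live-cell protease activity in ATAD5-luciferase HEK293T cells measured by CellTiter-Fluor fluorescence, 30 min development at 37C.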
# [5] = qHTS assay for small molecule disruptors of the mitochondrial membrane potential - cell viability (AID 720634; calls by dose curve;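 also: human HepG2 liver cancer cells; nearly all actives have a fitted effect of over 20% in size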)
# Outline: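 Cytotoxicity was quantified from ATP content by CellTiter-Glo luminescence in the same wells as the MMP dye read-out. HepG2 (2,000 cells/well) were plated overnight and exposed to compounds for 1 hr at 37 C.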
# [6] = qHTS assay for small molecule disruptors of the mitochondrial membrane potential (AID 720635); also: potency is read from the fitted curve at half-maximal effect
# Outline: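 HepG2 cells (2,000/well) attached overnight at 37C, then took compound for 1 hr at 37C, 5% CO2. Mito-MPS dye was added for 30 min; fluorescence was read at 490/535 nm (monomers) and 540/590 nm (aggregates).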
# [7] = qHTS assay to test for compound auto fluorescence at 590 nm (red) in HepG2 cells (AID 720674)
# Outline: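 Intrinsic compound fluorescence in the red window (Ex/Em 540/590 nm) is measured in attached HepG2 cells exposed for 1 hr, DMSO vehicle as baseline, benchmarked to Rose Bengal sodium.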
# [8] = qHTS assay to test for compound auto fluorescence at 535 nm (green) in HepG2 cells (AID 720675)
# [9] = qHTS assay to test for compound auto fluorescence at 460 nm (blue) in HEK293 cells (AID 720678)
# Outline: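 HEK293 cells (2,000/well, medium with 10% dialyzed FBS) attached 4-5 hr, then exposed to compound overnight at 37C, 5% CO2. Blue fluorescence read at 405/460 nm, with triamterene as reference fluorophore.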
# [10] = qHTS assay to test for compound auto fluorescence at 590 nm (red) in HEK293 cells (AID 720679)
# Outline: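 HEK293 cells (2,000/well, 10% dialyzed FBS) attached 4-5 hr, then dosed with compound or DMSO and incubated overnight at 37C, 5% CO2. Red fluorescence read at 540/590 nm, Rose Bengal sodium as reference fluorophore.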
# [11] = qHTS assay to test for compound auto fluorescence at 535 nm (green) in HEK293 cells (AID 720680)
# [12] = qHTS assay to test for compound auto fluorescence at 460 nm (blue) in HEK293 cell free culture (AID 720681)
# Outline: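 Test compounds were pinned into cell-free culture medium (DMEM with 10% FBS) and fluorescence was read directly at Ex/Em 405/460 nm. Signals were expressed as fluorescence equivalents of triamterene, with DMSO vehicle as control.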
# [13] = qHTS assay to test for compound auto fluorescence at 535 nm (green) in HEK293 cell free culture (AID 720682)
# Outline: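 Measurement is a direct plate read of green fluorescence (485 nm in, 535 nm out) after compound addition to serum-supplemented DMEM lacking cells, with fluorescein used to express intensities.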
# [14] = qHTS assay to test for compound auto fluorescence at 590 nm (red) in HEK293 cell free culture (AID 720683)
# Outline: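 Tox21 10K library compounds were pinned into cell-free DMEM with 10% FBS and fluorescence was read at excitation 540 nm. Activity is expressed as Rose Bengal sodium equivalency.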
# [15] = qHTS assay to test for compound auto fluorescence at 590 nm (red) in HepG2 cell free culture (AID 720684)
# Outline: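 Ex 540 / Em 590 nm read of compound in cell-free MEM (10% FBS). Rose Bengal sodium reference.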
# [16] = qHTS assay to test for compound auto fluorescence at 535 nm (green) in HepG2 cell free culture (AID 720686)
# [17] = qHTS assay to test for compound auto fluorescence at 460 nm (blue) in HepG2 cells (AID 720687)
# Outline: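 Cells (2,000/well in MEM with 10% FBS) attached overnight at 37 C, then were exposed to compound or DMSO for 1 hr at 37 C, 5% CO2. Fluorescence read at Ex/Em 405/460 nm, expressed as triamterene-equivalent signal.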
# [18] = target: Glucocorticoid receptor (Homo sapiens) (UniProt P04150); test: qHTS assay to identify small molecule agonists of the glucocorticoid receptor (GR) signaling pathway (AID 720691; active = well fitted activation curve with a large enough effect in the signal ratio in the repeat runs, not every such curve was filed as active; the % refers to the signal ratio); details: GR-bla HeLa, beta-lactamase reporter ratio, 18 h; activation: at 62.4 µM (top of the series)
# Chain of Glucocorticoid receptor (Homo sapiens) (P04150 whole entry, looked up): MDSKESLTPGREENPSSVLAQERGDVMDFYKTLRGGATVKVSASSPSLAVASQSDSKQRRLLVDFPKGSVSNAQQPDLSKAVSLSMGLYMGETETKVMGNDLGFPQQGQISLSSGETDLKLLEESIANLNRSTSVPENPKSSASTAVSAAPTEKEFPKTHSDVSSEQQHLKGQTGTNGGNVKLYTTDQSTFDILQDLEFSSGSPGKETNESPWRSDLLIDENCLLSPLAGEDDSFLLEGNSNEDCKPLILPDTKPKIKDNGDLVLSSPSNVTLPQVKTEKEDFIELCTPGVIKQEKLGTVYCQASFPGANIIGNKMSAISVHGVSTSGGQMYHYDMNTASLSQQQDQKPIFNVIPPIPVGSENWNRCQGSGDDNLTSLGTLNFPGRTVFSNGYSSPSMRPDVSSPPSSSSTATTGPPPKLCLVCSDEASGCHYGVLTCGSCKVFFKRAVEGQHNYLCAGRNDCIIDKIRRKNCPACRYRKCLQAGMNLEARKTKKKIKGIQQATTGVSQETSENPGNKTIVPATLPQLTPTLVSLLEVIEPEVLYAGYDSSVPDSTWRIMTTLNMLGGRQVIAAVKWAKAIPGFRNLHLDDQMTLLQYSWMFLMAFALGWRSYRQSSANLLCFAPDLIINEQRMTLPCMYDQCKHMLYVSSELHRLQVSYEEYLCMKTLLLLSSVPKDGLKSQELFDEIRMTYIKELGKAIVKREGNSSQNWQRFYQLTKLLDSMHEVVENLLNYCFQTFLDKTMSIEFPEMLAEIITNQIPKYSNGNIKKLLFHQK
# Outline: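 Agonist-mode qHTS in HeLa cells stably expressing a glucocorticoid-response-element beta-lactamase reporter. Fluorescence intensity read with FRET substrate (2 h, room temperature) after 18 h compound treatment at 37 C.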
# [19] = target: Glucocorticoid receptor (Homo sapiens) (UniProt P04150); test: qHTS assay to identify small molecule antagonists of the glucocorticoid receptor (GR) signaling pathway (AID 720692; active = well fitted inhibition curve with a large enough effect in the signal ratio in the repeat runs, not every such curve was filed as active; the % refers to the signal ratio)
# Outline: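 Inhibition of dexamethasone-driven (5 nM final) beta-lactamase expression was measured in GRE-reporter HeLa cells over 18 h at 37C. Fluorescence was read after 2 h with the B/G FRET substrate at room temperature.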
# [20] = qHTS assay to test for compound auto fluorescence at 460 nm (blue) in HepG2 cell free culture (AID 720685)
# Outline: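 Cell-free plates of MEM plus 10% FBS received 23 nL compound or DMSO vehicle; blue-channel (405/460 nm) intensity scored against triamterene as reference fluorophore.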
Compound,Potency [1],outcome [2],Potency [3],Potency [4],Potency [5],Potency [6],outcome [7],outcome [8],outcome [9],outcome [10],outcome [11],outcome [12],outcome [13],outcome [14],outcome [15],outcome [16],outcome [17],Potency [18],Potency [19],outcome [20]
CCC(O)OC(O)CC (stereo not drawn),inactive,inactive,inactive,inactive,inactive,inactive,inactive,inactive,inactive,inactive,inactive,inactive,inactive,inactive,inactive,inactive,inactive,inactive,inactive,–
OCCOCCOCCO,inactive,inactive,inactive,inactive,–,inactive,inactive,inactive,inactive,inactive,inactive,inactive,inactive,inactive,inactive,inactive,–,–,inactive,inactive
C=C(C)C(=O)OCCOCCOCCOC(=O)C(=C)C,inactive,inactive,inactive,inactive,inactive,inactive,inactive,inactive,inactive,inactive,inactive,inactive,inactive,inactive,–,inactive,–,–,inactive,–
CCCCCCCCCCCCCCO,inactive,inactive,inactive,inactive,inactive,61.1 µM (active),inactive,inactive,inactive,inactive,inactive,inactive,inactive,inactive,inactive,inactive,inactive,–,–,inactive
CCCCCCCC(=O)OC,inactive,inactive,inactive,inactive,–,inactive,inactive,inactive,inactive,inactive,inactive,inactive,inactive,inactive,inactive,inactive,–,–,–,–
c1c[nH]cn1,inactive,inactive,inactive,inactive,–,inactive,inactive,inactive,inactive,inactive,inactive,inactive,inactive,inactive,inactive,inactive,–,inactive,inactive,inactive
Oc1cccc2ccccc12,inactive,inactive,inactive,inactive,–,28 µM (active) and 19.3 µM (active),inactive,inactive,inactive,inactive,inactive,inactive,inactive,inactive,–,inactive,inactive,–,inactive,–
Fc1ccc(Br)cc1,inactive,inactive,inactive,inactive,–,inactive,inactive,inactive,inactive,inactive,inactive,inactive,inactive,inactive,inactive,inactive,inactive,inactive,inactive,inactive
Cc1ccc(S(N)(=O)=O)cc1,inactive,inactive,inactive,inactive,inactive,inactive,inactive,inactive,inactive,inactive,inactive,inactive,inactive,inactive,inactive,inactive,inactive,–,inactive,–
N[C@@H](Cc1cc(I)c(Oc2cc(I)c(O)c(I)c2)c(I)c1)C(=O)O,inactive,inactive,inactive,inactive,inactive,–,inactive,inactive,inactive,inactive,inactive,inactive,inactive,inactive,inactive,inactive,inactive,–,–,inactive
Cc1cccc(O)c1,inactive,inactive,inactive,inactive,–,inactive,inactive,inactive,inactive,inactive,inactive,inactive,inactive,inactive,–,inactive,inactive,inactive,inactive,inactive
O=C(O)CC(C(=O)O)C(CC(=O)O)C(=O)O (stereo not drawn),inactive,inactive,inactive,inactive,inactive,inactive,inactive,inactive,inactive,inactive,inactive,inactive,inactive,inactive,inactive,inactive,inactive,–,inactive,–
c1ccc2c(c1)ccc1ccccc12,inactive,inactive,inactive,inactive,inactive,59.5 µM (active),inactive,inactive,inactive,inactive,inactive,inactive,inactive,inactive,–,inactive,–,–,inactive,inactive
CN(C)CCCN,inactive,inactive,inactive,inactive,–,inactive,inactive,inactive,inactive,inactive,inactive,inactive,inactive,inactive,inactive,inactive,–,inactive,inactive,inactive
CCCCCCCCCC,inactive,inactive,inactive,inactive,inactive,inactive,inactive,inactive,inactive,inactive,inactive,inactive,inactive,inactive,inactive,inactive,inactive,–,–,–
Cc1ccc(N(C)C)cc1,inactive,inactive,inactive,inactive,inactive,inactive,inactive,inactive,inactive,inactive,inactive,inactive,inactive,inactive,–,inactive,inactive,inactive,inactive,inactive
O=C=NCCCCCCN=C=O,inactive,inactive,inactive,inactive,inactive,inactive,inactive,inactive,inactive,inactive,inactive,inactive,inactive,inactive,inactive,inactive,inactive,–,–,inactive
